G9a block = inhibitors of human histone lysine methyltransferase G9a | hit rate 8.8% among 350,000 | AID 504332 | Q96KQ7 | G9a H3K9 monomethylation, AlphaScreen, 2 h | Potency, µM (series often up to 102 µM), for inactives: at the top dose activity, negative = inhibition, most hits filed as inhibitors; further: on the % scale 0 is the no-effect control and ±100 the full control effect; nearly all actives have a fitted effect of over 75% in size
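Readings reflect AlphaScreen signal from monomethyl-H3K9 antibody detection. HMT at 20 nM; substrate b-H3K9 500 nM; cofactor SAM 20 uM; 2 h RT reaction; compounds tested as titrations in qHTS with 15 min preincubation.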
GLS inh = glutaminase GLS (human) inhibition; Potency, µM (top dose mostly 45.5 µM), inactives show top-dose activity change, negative = inhibition, actives largely listed as inhibitors; hit rate 0.21% among 410,000; O94925; AID 624170; GLS enzymatic activity, qHTS titration; further: on the % scale 0 is the no-effect control and ±100 the full control effect
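Two-point fluorescence kinetic (t0, 30 min RT) for hKGA; glutamate detected via glutamate oxidase–HRP–Amplex Red. Substrate: 1 mM L-glutamine solution; buffer 45 mM KH2PO4, pH 8.2.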
JMJD2A Tudor = JMJD2A Tudor domain (human) inhibition; AlphaScreen JMJD2A-Tudor / H3K4me3 peptide binding; Potency, µM (top dose mostly 114 µM), without a hit: at the top dose activity change, negative = inhibition, usual class: inhibitors; hit rate 4.4% among 390,000; AID 504339; further: on the % scale 0 is the no-effect control and ±100 the full control effect; nearly all actives have a fitted effect of over 50% in size
Target sequence (O75164 whole entry, looked up, the tested form may be a part): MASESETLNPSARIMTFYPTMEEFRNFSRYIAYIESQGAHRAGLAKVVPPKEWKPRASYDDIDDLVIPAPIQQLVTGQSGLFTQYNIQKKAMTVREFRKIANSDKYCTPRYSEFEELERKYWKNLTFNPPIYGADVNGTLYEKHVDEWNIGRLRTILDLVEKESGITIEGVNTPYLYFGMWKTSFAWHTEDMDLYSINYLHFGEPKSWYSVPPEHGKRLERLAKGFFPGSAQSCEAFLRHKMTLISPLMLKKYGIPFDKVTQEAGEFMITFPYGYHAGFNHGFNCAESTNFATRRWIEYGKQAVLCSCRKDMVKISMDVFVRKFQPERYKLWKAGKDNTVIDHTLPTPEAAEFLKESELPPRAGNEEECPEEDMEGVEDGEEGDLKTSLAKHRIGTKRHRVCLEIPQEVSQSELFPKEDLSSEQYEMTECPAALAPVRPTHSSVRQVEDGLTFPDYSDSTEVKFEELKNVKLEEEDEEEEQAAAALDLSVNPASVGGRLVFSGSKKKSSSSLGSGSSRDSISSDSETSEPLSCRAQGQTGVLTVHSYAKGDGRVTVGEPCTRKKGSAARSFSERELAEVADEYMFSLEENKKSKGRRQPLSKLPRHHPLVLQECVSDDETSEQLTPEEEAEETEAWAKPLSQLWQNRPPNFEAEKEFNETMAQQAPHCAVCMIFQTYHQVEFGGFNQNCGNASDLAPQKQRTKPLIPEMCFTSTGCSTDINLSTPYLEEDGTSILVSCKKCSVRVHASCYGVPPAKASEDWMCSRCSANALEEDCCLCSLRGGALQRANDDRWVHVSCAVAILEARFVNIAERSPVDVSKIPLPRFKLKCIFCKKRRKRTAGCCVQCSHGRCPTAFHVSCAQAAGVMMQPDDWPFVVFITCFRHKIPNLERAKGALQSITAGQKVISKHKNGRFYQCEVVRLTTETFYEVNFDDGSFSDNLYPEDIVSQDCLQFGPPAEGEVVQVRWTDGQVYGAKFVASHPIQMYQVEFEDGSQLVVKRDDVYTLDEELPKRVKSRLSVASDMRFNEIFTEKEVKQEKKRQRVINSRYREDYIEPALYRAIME
BAZ2B inh = BAZ2B (human) inhibition. AlphaScreen BAZ2B-H3K14Ac peptide displacement. Q9UIF8. AID 504333. Potency, µM (highest dose often 114 µM), for the others: at the top dose activity change, negative = inhibition, actives largely listed as inhibitors. hit rate 4.4% among 360,000; further: on the % scale 0 is the no-effect control and ±100 the full control effect; nearly all actives have a fitted effect of over 60% in size
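In this displacement format the biotinylated H3(5-23) peptide acetylated at Lys14 serves as ligand at 50 nM, with BAZ2B at 50 nM in PBS pH 7.4 containing 0.01% Tween-20. Donor and acceptor beads are 10 ug/mL final.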
HP1b chromo inh = HP1-beta chromodomain-methylated histone interaction inhibition; P83916; AlphaScreen HP1-beta / biotin-H3K9me3 peptide binding; Potency, µM (highest dose often 114 µM), for inactives: top-dose activity change, negative = inhibition, actives largely listed as inhibitors; hit rate 0.56% among 390,000; AID 540317; further: nearly all actives have a fitted effect of over 70% in size
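AlphaScreen: HP1-beta (50 nM) preformed 30 min with biotin-H3(1-18)K9me3 peptide (50 nM) in PBS pH 7.4, 0.01% Tween-20. Compound added for 30 min at RT, then streptavidin donor/nickel chelate acceptor beads (10 ug/mL) for 30 min.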
* marks the source's active call; other numbers are inactive results; u = inconclusive; x = no result given; [ ] = dose if it differs, or a comment. In the library only some 10% were active in any assay of this set; here they are far more common. The call rests on the fitted dose curve; in most records, active means well fitted curve in the direction sought with a large enough effect; inconclusive means small, poorly fitted or top-dose-only effect, or another doubt; inactive means no such curve, though single readings can be large; an effect the other way counts as inactive or inconclusive. Potency means the concentration at half of the fitted maximal effect.

SMILES | G9a block | GLS inh | JMJD2A Tudor | BAZ2B inh | HP1b chromo inh
NC(Cc1ccc2nsnc2c1)C(=O)O (centres undefined) | x | 3% | 2.2µM* | x | -9%
O=C(O)C1=C[C@H](c2ccc(F)cc2)C[C@H](OCCCCO)O1 | -28%[12.7 µM] | -5% | -24% | 79µM* | 58%
O=C(Nc1nnc(-c2ccc(Cl)cc2)o1)c1cccc(N2C(=O)CCC2=O)c1 | 60%[59 µM] | 19% | u | 79µM* | 23%
Clc1ccccc1CN1CCN(c2ncccn2)CC1 | 32µM* | 5% | 1µM* | u | u
N#C/C(=C/c1ccc(O)c(O)c1)C(=O)OC/C=C/c1ccccc1 | 1.6µM* | x | x | x | x
CC(=O)NC(C)(c1ccccc1)c1nc(-c2cc(F)cc(F)c2)cs1 (centres undefined) | x | 4% | x | x | x
COC(=O)c1ccc(C)c(NC(=O)CCCN2C(=O)NC(C)(C)C2=O)c1 | 17%[59 µM] | 6% | -18% | 11% | 29%
COC(=O)c1ccccc1NC(=O)Cn1c(=O)n(-c2ccc(C)cc2)c(=O)c2ccccc21 | 3%[59 µM] | 10% | 5% | 4% | 12%
CCc1nc2ccc(C(=O)NCCc3ccc(OC)cc3OC)cc2nc1CC | 8%[59 µM] | -15% | -7% | -5% | 21%
C=CCNc1nc(C)c(C(C)=O)cc1C#N | 11% | -2% | 1% | 50µM* | 47%
Cc1cccc(Cn2nnc3c2C(=O)c2ccccc2C3=O)c1 | u | x | -14% | 13µM* | -26%
CC(O)CSc1nc2c(c(=O)[nH]c(=O)n2C)n1Cc1ccccc1Cl (centres undefined) | 45µM* | 1% | -13% | 2% | 2%
O=S(=O)(c1ccc(Cl)cc1)N1CCC(N2CCCCCC2)CC1 | 2.5µM* | 12% | 2.5µM* | 79µM* | u
O=C(c1ccc(Cl)cc1)n1nc(-c2ccco2)nc1NCc1cccs1 | 3%[59 µM] | 1% | 8% | -4% | 6%
COc1cccc(C(=O)Nc2ccc3c(c2)C(=O)c2ccccc2C3=O)c1 | -14%[59 µM] | 2% | 18µM* | -36% | -12%
CCN1CCN(C(=O)c2ccc3c(c2)S(=O)(=O)c2ccccc2C3=O)CC1 | 50µM* | -7% | 6% | -31% | 38%
CCCCn1c(N)c(N(CCC(C)C)C(=O)c2ccc(-c3ccc([N+](=O)[O-])cc3)o2)c(=O)[nH]c1=O | -14%[12.7 µM] | -1% | 3% | -3% | 24%
N#Cc1nc(-c2ccc(COc3ccc(Cl)cc3)o2)oc1N1CCN(c2ccccc2)CC1 | -8%[59 µM] | 1% | -17% | -8% | 11%
O=C(CCNC(=O)c1ccccc1Cl)Nc1ccccc1N1CCCC1 | x | 23% | -14% | -1% | 31%
COc1ccc(C(O)c2ncc(-c3cccc4ccccc34)[nH]2)cc1F (centres undefined) | x | 0% | x | x | x
O=C(NC1CCCCC1)c1cnn2c1NC(=C1CC1)C=C2C(F)F | x | x | x | x | 21%
CCn1c(=O)cc(SCC(=O)NCCc2cccc(C)c2)c2ccccc21 | -35%[59 µM] | 4% | -10% | -15% | 18%
Cc1cc(Cl)cc(C)c1OCCCCN1CCOCC1 | u | -1% | -15% | 10% | 39%
O=C(NCCCN1CCCC1=O)c1ccc2c(=O)n(-c3ccccc3F)c(=S)[nH]c2c1 | 25µM* | -14% | u | u | 29%
O=C1C=C(Nc2ccccc2O)c2ccccc2C1=O | 45µM* | 27% | u | 45µM* | -38%
SMILES | G9a block | GLS inh | JMJD2A Tudor | BAZ2B inh | HP1b chromo inh
CN(C)/C=C1\SC(=S)N(c2ccc(F)cc2)C1=O | 63µM* | -9% | -19% | -28% | -25%
COc1ccccc1NC(=O)c1ccccc1NC(=O)c1cccs1 | -1% | 3% | -4% | -3% | 9%
Clc1cccc(-c2ccc(C=Nc3ccc(N4CCOCC4)cc3)o2)c1Cl | 14µM* | 37% | 25µM* | 18µM* | -15%
Cc1nc(-c2ccc(S(=O)(=O)N(Cc3ccccc3)C(C)C)cc2)co1 | -2%[59 µM] | 1% | 2% | -20% | 19%[57 µM]
COc1ccc([C@]23Cc4ccccc4C(O2)c2c(cc(C)n(Cc4ccccc4)c2=O)O3)cc1 | 9%[2.33 µM] | x | x | u | x
Cc1ccc2c(c1)c1c3n2CCN=C3CCC1 | 18µM* | 3% | -24% | x | 11%
Cc1ccccc1OCc1nc(C#N)c(N2CCCC2)o1 | 28µM* | -15% | 0% | 45µM* | 20%
CCCC(=O)Nc1nnc2n1CCS2 | u | -11% | 79µM* | -11% | -2%[57 µM]
COc1ccccc1C(O)c1nccn1Cc1ccccc1 (centres undefined) | x | x | -18% | x | 25%
CCOCCn1c(SC)nc2c1c(=O)[nH]c(=O)n2C | u | 0% | 89µM* | 13% | u
CC(=O)N1CCCC(C)(C(=O)Nc2cccc(OC(C)C)c2)C1 (centres undefined) | x | 6% | x | x | x
CC(C)COc1ccc(C(=O)OCCN2CCCCC2)cc1 | 19%[2.33 µM] | -1% | -19% | 4% | 73%
Cc1ccc(SCc2cc(=O)c3c(=O)n(-c4ccccc4)[nH]c3[nH]2)cc1 | 18µM* | -1% | u | 28µM* | u
CC(N)(Cc1ccc(O)c(O)c1)C(=O)O (centres undefined) | 0.95µM* | x | x | x | x
CC1(C)CC(=O)C2=C(C1)OC1=C(C(=O)CC(C)(C)C1)C2c1ccc(O)c([N+](=O)[O-])c1 | -27% | 7% | -20% | -4% | 23%
CC(C)N1CCCC(C)(C(=O)Nc2ccccc2)C1 (centres undefined) | x | -1% | x | x | x
CCCn1c(SCC(=O)N2CCCCC2)nnc1C(C)C | x | 2% | 25µM* | -2% | u
CCn1c(O)c(/C=N/N=C/c2ccc(OC)cc2)c2cc(C3=NNC(=O)CC3)ccc21 | x | 7% | -7% | -11% | 19%
N#Cc1nc(-c2ccc(OCc3ccc(Cl)cc3)cc2)oc1N1CCCCCC1 | x | x | -17%[57.1 µM] | x | -26%[57 µM]
C=CCn1c(NC(=O)CC)c(C(=O)OCC)sc1=S | 45µM* | -8% | -3%[57.1 µM] | u | -1%
NNC(=O)c1ccc(CSc2n[nH]c(=O)[nH]c2=O)cc1 | 4µM* | -20% | -12% | -15% | 11%
COc1cc(OC)c2c(c1)C(=O)OC2c1cc(OC)c(OC)cc1C (centres undefined) | x | x | -13% | x | 10%
CCCN(CCO)C1CCN(CCc2ccccc2)CC1 | 50µM* | 2% | -1% | -28% | 21%
Cc1ccc(CNCC(=O)Nc2ccc(N3CCOCC3)cc2)cc1 | x | 10% | 1.4µM* | 35µM* | 40µM*

Screening data deposited in PubChem by National Center for Advancing Translational Sciences (NCATS).
